Screening data from PubChem BioAssay.
A selection: hits, their analogues and other compounds. The true share with any hit is near 5.7%.
ATXN2 expr inh: reduces ATXN2 reporter expression in HEK-293 cells; Potency, µM (doses to about 57 µM), for the others: at the top dose activity change, negative = inhibition, usual class: inhibitors; HEK-293 ATXN2-luciferase reporter, luminescence, 24 h; actives 0.72% (n = 360,000); further: potency means the concentration at half of the fitted maximal effect; on the % scale 0 is the no-effect control and ±100 the full control effect; nearly all actives have a fitted effect of over 55% in size
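ATXN2-luciferase reporter cells (luciferase flanked by upstream and downstream ATXN2 gene portions) were treated 24 h at 37 °C with compounds at up to 57 uM. SteadyGlo luminescence gave expression; GF-AFC fluorescence gave viability.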
TGFb SMAD3 inh: blocks TGF-b signaling; Potency, µM (top dose mostly 46.1 µM), inactives show top-dose activity, negative = inhibition, actives largely listed as inhibitors; actives 1.2% (n = 410,000); AID 588855; HepG2 CAGA-GFP TGF-b/SMAD3 reporter, GFP fluorescence, 18 h; TGF-beta stimulated, 500 pg/mL final; further: potency means the concentration at half of the fitted maximal effect; on the % scale 0 is the no-effect control and ±100 the full control effect; nearly all actives have a fitted effect of over 65% in size
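HEPG2 CAGA-GFP, 1000 cells/well; 2 h settle, 37 C; cpd via pin tool; TGF-b 500 pg/mL final; 18 h, 37 C; GFP imaging ex488/em500-530; %Activity normalised to -TGF-b and +DMSO controls; CRC fit, curve class.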
S2 tox: viability counter-screen for ATXN expression inhibitors | S2 cells (HEK-293 line with an ATXN2-luciferase reporter) viability, CellTiter-Fluor protease fluorescence, 24 h | Potency, µM (highest dose often 56.7 µM), actives largely listed as cytotoxic | actives 0.49% (n = 400,000); further: potency means the concentration at half of the fitted maximal effect; nearly all actives have a fitted effect of over 40% in size
HepG2 viability: kills HepG2 cells in TGF-b inhibitor counter-screen; HepG2 CAGA-GFP viability, ATP luminescence, 18 h; Potency, µM (series often up to 46.1 µM), inactives show at the top dose activity change, negative = cytotoxicity, usual class: cytotoxic; actives 0.76% (n = 410,000); further: potency means the concentration at half of the fitted maximal effect
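HepG2 CAGA-GFP cells (1000/well, DMEM with 1% FBS) received compound, then TGF-beta at 500 pg/mL final, and were incubated 18 hours at 37 degrees C. Viability was read by CellTiter-Glo luminescence. Media-only wells were set as complete cell-killing and DMSO as no toxicity.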
IL1B secr inh: blocks inflammasome-driven IL-1 beta release; actives 4.7% (n = 360,000); activity change, % at 57.5 µM; THP-1 LPS/ATP IL-1B secretion, AlphaLISA, 16 h; hits give low values; AID 743279; in the data active means activity change below about -50%; inconclusive means mostly about -30% to -49%; further: on the % scale 0 is the no-effect control and ±100 the full control effect
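Secreted IL-1B measured by AlphaLISA bead assay after 16 h compound exposure of THP-1 cells; compounds (final up to 57.5 uM) added 1 h before LPS (250 ng/mL) and ATP (1.25 mM) stimulation; lower signal means less secretion.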
The depositor's hits bear a star; i = inactive; ? = inconclusive; / = no result given; [ ] = dose if it differs, or a comment. Unless noted, the call rests on the fitted dose curve; in most records, active means well fitted curve in the direction sought with a large enough effect; inconclusive means small, poorly fitted or top-dose-only effect, or another doubt; inactive means no such curve, though single readings can be large; an effect the other way counts as inactive or inconclusive.

SMILES | ATXN2 expr inh | TGFb SMAD3 inh | S2 tox | HepG2 viability | IL1B secr inh
COc1ccccc1C(=O)N[C@@H]1c2ccccc2C2(CCN(Cc3c(O)cccc3OC)CC2)[C@H]1O | / | / | i | / | /
C=CCOc1ccc2c(c1)CCC1C2CCC2(C)C(O)C(O)CC12 (stereo not drawn) | 27% | ? | i | -18% | -75*
CC1(C)CC(=O)C2=C(C1)c1c(ccc3ccccc13)NC2c1cc([N+](=O)[O-])cc([N+](=O)[O-])c1O (stereo not drawn) | 19%[11.3 µM] | ? | i | 6% | -11
O=C(c1ccccc1)C(CN1CCCCC1)c1ccccc1 (stereo not drawn) | 20µM* | ? | 32µM* | -94% | -102*
CCOc1ccc(-c2nc(CSCC(=O)NC3CCCc4ccccc43)c(C)o2)cc1 (stereo not drawn) | -12% | 7% | ? | -14% | -77*
COc1cc(/C=N/N=C2/C(=O)Nc3ccccc32)ccc1O | 28% | 0% | i | -30% | ?
CC1CCc2c(sc(Nc3nc4c(F)cccc4s3)c2C(N)=O)C1 (stereo not drawn) | 1% | ? | i | -17% | -78*
O=C(Cn1nc(CNc2ccc(Cl)cc2)[n+]2c1CCCCC2)c1ccccc1 | -7% | 1% | i | -13% | -53*
COc1ccc(NC(=O)CN(C)C(=O)c2ccccc2CCc2ccccc2)cc1 | 9% | -14% | i | -17% | -52*
O=C1NC[C@H](c2ccccc2)OC(=O)[C@@H](Cc2ccc(F)cc2)C/C=C\C[C@H]1CC(=O)N(CCO)Cc1ccccc1 | -20% | ? | ? | -116% | 0
C=CCN(C(=O)CSC1=NC(=O)CN1C(C)=O)c1nc(C)c(-c2ccccc2)s1 | 2% | 13µM* | i | -14% | -89*
CC1CCN(CCCNC(=O)CCCNC(=O)Cn2cnc3sc4c(c3c2=O)CCCC4)CC1 | -7% | -1% | i | -4% | -101*
O=[N+]([O-])c1ccc(Cl)c(S(=O)(=O)/N=C(/Sc2ccc(Br)cc2)c2ccccc2)c1 | / | 10% | / | 8% | /
Cn1nc(C(=O)Nc2cccc(S(=O)(=O)N3CCCCC3)c2)c2ccccc2c1=O | 2% | 10% | i | -4% | -54*
Cc1cnc(-n2ncc(C(=O)N(C)C3CCOC3)c2-c2cccs2)nc1-c1ccc(F)cc1 (stereo not drawn) | / | / | i | / | /
CC(C)c1nc(SCC(=O)N2CCCC2)c2ccccc2n1 | 8% | -8% | i | -4% | ?
Cc1ccc(-n2c(C)cc(/C=N/NC(N)=S)c2C)cc1 | 26% | 0% | i | 5% | 34
NC(=S)NC(=O)/C=C/c1ccccc1 | 4%[11.3 µM] | -17% | i | 2% | -96*
Oc1cccc2ccc(Nc3ccccn3)nc12 | 0% | ? | / | 5.6µM* | -110*
O=C(O)c1ccc(N=Nc2c(O)[nH]c3ccccc23)cc1 | -28% | -2% | i | -53% | 13
CCCCNC(=O)c1nn(-c2ccc(C)cc2)c(=O)n(C)c1=O | -8% | 19% | i | 7% | /
O=C(NCc1nnc(SCc2ccc(C(F)(F)F)cc2)n1-c1ccccc1)C12CC3CC(CC(C3)C1)C2 | -6% | ? | ? | -25% | -30
COc1ccc(Cl)cc1NS(=O)(=O)c1cccc(C(=O)NC2CCN(Cc3ccccc3)CC2)c1 | -35% | ? | i | -19% | -57*
CCOC(=O)c1ccccc1NC(=O)N(Cc1ccco1)C1CCN(C(C)=O)CC1 | ? | -13% | ? | -32% | /
Cc1ccc(C(=O)Nc2ccc(CC(=O)O)cc2)o1 | -19% | 10% | i | -1% | ?
SMILES | ATXN2 expr inh | TGFb SMAD3 inh | S2 tox | HepG2 viability | IL1B secr inh
Cc1ccc(N(C)S(=O)(=O)c2cccc(C(=O)N(C)Cc3cnn(-c4ccccc4)c3)c2)cc1 | -20% | ? | ? | 10% | -81*
CC(Oc1ccc(Br)cc1)C(=O)Nc1nc(-c2ccccn2)cs1 (stereo not drawn) | ? | ? | ? | 0% | -99*
O=C(CCl)Nc1cccc(Oc2cnccn2)c1 | ? | 16µM* | 22µM* | -97% | -88*
O=C(CSc1c2c(nc3cc(Cl)ccc13)CCCC2)NCCCN1CCOCC1 | / | ? | ? | -42% | -101*
COc1ccccc1N(CC(O)Cn1c2ccccc2c2ccccc21)S(=O)(=O)c1ccccc1 (stereo not drawn) | -46% | ? | ? | -33% | -101*
NCCCC[C@H]1CN=C(N)N1CCCCC1CCCCC1 | -5% | 9% | i | -5% | -64*
CCOC(=O)[C@]12CCCC=C1N(Cc1cccc3ccccc13)C(=O)[C@H](CC(=O)NCc1cccc(C(F)(F)F)c1)C2 | -25% | / | ? | / | -5
CC(C)CN1C(=O)c2ccc(NC(=O)c3cccs3)cc2C1=O | 24% | -14% | i | -29% | -52*
O=C(NC1CCN(C(=O)N2c3ccccc3Sc3ccccc32)CC1)c1ccco1 | 26% | -23% | ? | -3% | -8
CC(C)c1c(C(=O)NCc2cccnc2)cnn1-c1nccc(-c2cccs2)n1 | / | / | i | / | /
CCCc1ccc(C2Sc3ccccc3NC3=C2C(=O)c2ccccc23)cc1 (stereo not drawn) | ? | ? | / | -39% | /
O=C(NCCO)c1cn(C2CCN(Cc3c(F)cccc3Cl)CC2)nn1 | / | / | i | / | /
O=c1ccn([C@@H]2O[C@H](CO)[C@H](O)[C@@H]2F)c(=O)[nH]1 | -9% | / | / | / | /
CCOC(=O)c1c(C)[nH]c(C(=O)N2CCc3cc(OC)c(OC)cc3C2)c1C | -22% | ? | i | -1% | -61*
CCN1C(=O)c2ccccc2Sc2ccc(C(=O)NCCC(C)C)cc21 | -2% | 0% | i | -7% | -12
CCOC(=O)[C@]12Cc3c(cc(OC)c(OC)c3OC)[C@H]1N(Cc1ccccc1)C(=O)c1cc(F)c(F)cc12 | -16% | / | ? | / | -68*
c1ccc(CCn2nnnc2C(c2cccnc2)N2CCN(c3nc4ccccc4s3)CC2)cc1 (stereo not drawn) | ? | ? | ? | -32% | -64*
